{
  "source": "PubChem BioAssay (NCI)",
  "note": "Compounds without any hit were thinned out: in the full panel of roughly 83,000, 20% have a hit.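 Results are percent growth after 48 hours of single-concentration exposure. 100 means growth as in untreated cells, lower positive values show inhibition; negative values down to -100 show cell death.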 Activity calls are given as the source filed them.",
  "data": [
    {"system": "COLO 205 colon", "assay": "NCI-60 one-dose screen, 48 h (100 = growth as untreated, 0 = no growth, -100 = all killed)", "details": "10 µM unless noted", "experimental": "Cells are grown in 96 well plates and exposed to the test compound for 48 hours. Compounds are tested at a single concentration, which is 10^-5 M for most compounds. The reported endpoint is percent growth (GI% or GIPRCNT), where numbers from 0 - 100% represent growth inhibition, and numbers from -100% - 0 represent cell death. For example, a value of 40 represents 60% growth inhibition. A value of 0 means no net growth occurred over the course of the experiment. A value of -40 indicates 40% of cells at the beginning of the experiment died by the end of the experiment. A value of -100 means all cells are dead at the end of the experiment.\nNCI-60 Human Tumor Cell Lines Screen was performed using the standard one-dose NCI protocol, which is described in more detail at https://dtp.cancer.gov/discovery_development/nci-60/default.htm.\nCompounds with GIPRCNT values below 10 were considered active. Activity score was based on GIPRCNT using the following formula: […]\nScore is 0 for GIPRCNT values of 100 or above, 50 for GIPRCNT values of 0, and 100 for GIPRCNT values of -100.", "values": [
      {"smiles": "O=C(N/N=C\\c1ccccc1S(=O)(=O)O)N/N=C/c1ccccc1S(=O)(=O)O", "growth": "106% (inactive)"},
      {"smiles": "COc1cc(/C=C2\\CN(S(=O)(=O)c3ccccc3)C/C(=C\\c3cc(CN4CCCCC4)c(O)c(OC)c3)C2=O)cc(CN2CCCCC2)c1O", "growth": "-4.52% (active)"},
      {"smiles": "O=C1c2cccc3cccc(c23)C(=O)N1C/C=C/c1ccc2c3c(cccc13)C(=O)N(CCO)C2=O", "growth": "68.3% (inactive)"},
      {"smiles": "O=c1c2c3c(sc2n2c(-c4cc(-c5ccccc5)no4)nnc2n1Cc1ccccc1)CCCC3", "growth": "96.4% (inactive)"},
      {"smiles": "O=C(Nc1ccccc1O)c1ccc(CNC(=O)c2ccsc2Nc2ccnc(C(F)(F)F)c2)cc1", "growth": "47.3% (inactive)"},
      {"smiles": "CC/C=C\\CCC/C=C1/C(=O)C=C[C@@H]1C/C=C\\CCCC(=O)OC", "growth": "49.7% (inactive)"},
      {"smiles": "COc1ccc(/C(C)=C(\\c2ccc(Cl)cc2)c2ccc(OCCN3CCCCC3)cc2)cc1", "growth": "-4.92% (active)"},
      {"smiles": "CC1=C(C(=O)Nc2nc(-c3ccc(Cl)cc3)cs2)[C@H](c2ccc(O)cc2)NC(=O)N1", "growth": "110% (inactive)"},
      {"smiles": "CN1CCN(Cc2ccc(NC(=O)c3cncc(C#Cc4cnc5ccc(Cl)nn45)c3)cc2C(F)(F)F)CC1", "growth": "-46.1% (active)"},
      {"smiles": "CS(=O)(=O)Nc1cc(-c2ccc3ncc(C#N)c(Nc4ccc(F)c(Cl)c4)c3c2)cnc1Cl", "growth": "-53.5% (active)"},
      {"smiles": "C#CCNC(=O)[C@]1(C)CCC[C@@]2(C)[C@H]1CC=C1C=C(C(C)C)CC[C@@H]12", "growth": "115% (inactive)"},
      {"smiles": "C=CCC(CCCC)(C(=O)OCC)C(=O)OCC", "growth": "111% (inactive)"},
      {"smiles": "C#Cc1cccc(Nc2nc(C)nc3cc(NC(=O)CCl)ccc23)c1", "growth": "-78.6% (active)"},
      {"smiles": "O=C(Cc1cccc(OC(F)(F)F)c1)Nc1ccc(CCCCc2nnc(NC(=O)Cc3ccccn3)s2)nn1", "growth": "88.8% (inactive)"},
      {"smiles": "CCN1CCN(c2cc(C)nc(N(CCNc3ccnc4cc(Cl)ccc34)Cc3ccc4c(c3)OCO4)n2)CC1", "growth": "-89.5% (active)"},
      {"smiles": "Cc1cc(Nc2ccc(C(=O)N3CCCC3)cc2)nc(NCCCNc2ccnc3cc(Cl)ccc23)n1", "growth": "76.5% (inactive)"},
      {"smiles": "COc1cc(-c2nc3cc(Cl)c(Cl)cc3[nH]2)ccc1OCC(=O)N=Nc1c(O)[nH]c2ccc(Cl)cc12", "growth": "-63.3% (active)"},
      {"smiles": "COc1ccc(C(=S)N2CCN(c3ccc(Cl)cc3)CC2)cc1", "growth": "103% (inactive)"},
      {"smiles": "COc1ccc(C[n+]2c3ccccc3n3c4ccc(N)cc4ccc32)c(OC)c1OC", "growth": "15.5% (inactive)"},
      {"smiles": "C#CC#CC#CC#CC#CC#CC#CC#CCC1OC[C@H](COC(=O)O[C@@H](C(=O)O[C@H]2C[C@@]3(O)[C@@H](OC(=O)c4ccccc4)[C@@H]4[C@]5(OC(C)=O)CO[C@@H]5C[C@H](O)[C@@]4(C)C(=O)[C@H](OC(C)=O)C(=C2C)C3(C)C)[C@@H](NC(=O)c2ccccc2)c2ccccc2)O1", "note": "(stereo not given in full)", "growth": "23% (inactive)"},
      {"smiles": "COc1cc(/C=N/Nc2ccc(Br)cc2)cc(OC)c1OC", "growth": "86.9% (inactive)"},
      {"smiles": "CC1(C)CC[C@]2(C(=O)N[C@H](CO)Cc3ccccc3)CC[C@]3(C)C(=CC[C@@H]4[C@@]5(C)CCCNC(C)(C)[C@@H]5CC[C@]43C)[C@@H]2C1", "growth": "77.8% (inactive)"},
      {"smiles": "CCCCNC(=O)Oc1ccc(/C(=C(/C)Cc2ccc(OC)cc2)c2ccc(OCCN3CCCCC3)cc2)cc1", "growth": "34.9% (inactive)"},
      {"smiles": "C/C(Cc1ccc(Cl)cc1)=C(\\c1ccc(OCCCN(C)C)cc1)c1ccc(OC(=O)Cc2ccccc2)cc1", "growth": "112% (inactive)"},
      {"smiles": "COC(=O)c1nc(-c2ccccc2)oc1S(=O)(=O)NCC(c1ccc(Cl)cc1)N1CCOCC1", "note": "(stereo not given)", "growth": "78.1% (inactive)"},
      {"smiles": "NS(=O)(=O)c1ccc(NC(=O)/C(=C\\c2ccc(Cl)cc2Cl)NC(=O)c2ccccc2)cc1", "growth": "110% (inactive)"},
      {"smiles": "CC(=C(c1ccc(OCCN2CCCCC2)cc1)c1ccc(OCCN2CCCCC2)cc1)c1ccc(Cl)cc1", "growth": "-68.2% (active)"},
      {"smiles": "COC(=O)/C=C1/SC(=Nc2ccc([N+](=O)[O-])cc2)N(CCc2c[nH]c3ccc(O)cc23)C1=O", "growth": "78.1% (inactive)"},
      {"smiles": "O=P(O)(O)OCC1OC(n2cnc3c(NCc4ccco4)ncnc32)C(O)C1O", "note": "(stereo not given)", "growth": "22.8% (inactive)"},
      {"smiles": "CC1(C)NCCC[C@]2(C)[C@H]3CC[C@H]4[C@H]5[C@H](C(=O)/C=C/c6cccnc6)CCC[C@]5(CO)CC[C@@]4(C)[C@]3(C)CC[C@@H]12", "growth": "-72.9% (active)"},
      {"smiles": "CS(=O)(=O)c1nnc(-c2ccccc2)s1", "growth": "77.3% (inactive)"},
      {"smiles": "NC(=O)c1c(NC(=O)c2cccc(C(F)(F)F)c2)sc2c1CCC(=O)C2", "growth": "-51.2% (active)"},
      {"smiles": "C/C(=N\\O)c1ccc(NC(=O)CSc2nnc(-c3cc(-c4ccc(S(N)(=O)=O)cc4)nc4ccccc34)n2-c2ccccc2)cc1", "growth": "78.3% (inactive)"},
      {"smiles": "COc1ccc2c(c1)c(-c1nc(-c3c[nH]c4ncccc34)cs1)cn2CCO", "growth": "56.9% (inactive)"},
      {"smiles": "COc1ccc(/C=C/C(c2cc(OC)c(OC)c(OC)c2)n2ccnc2)cc1O", "note": "(stereo not given)", "growth": "89.8% (inactive)"},
      {"smiles": "O=C(NC1CC(F)C1)c1cc2cccnc2n1-c1ccc(Cl)c(Cl)c1", "note": "(stereo not given)", "growth": "109% (inactive)"},
      {"smiles": "CC(=O)c1ccc(Nc2nccc(-c3ccc4ccccc4c3)n2)cc1", "growth": "105% (inactive)"},
      {"smiles": "CNC1=CC(=O)c2c(C(=O)OC)c(C)[n+]([O-])c(C)c2C1=O", "growth": "8.07% (active)"},
      {"smiles": "Cc1ccc(/C=C/C(=O)c2cccc(OCCCOc3cccc(C(=O)/C=C/c4ccc(C)cc4)c3)c2)cc1", "growth": "90.9% (inactive)"},
      {"smiles": "Nc1c(C(=O)Nc2cccc(Cl)c2)sc2nc3c(cc12)CCCC3", "growth": "92.2% (inactive)"}
    ]}
  ]
}
